Assay results from PubChem BioAssay (EPA / NIEHS).
“And” between values parts separate entries of the source, which are not always exact repeats. Identical values can stand only once. More than one record can exist for a structure, and the calls need not agree. The source made the active and inactive calls. Rule for the calls: active = hit-call score of the fitted dose curve at least 0.9, where 1 is the maximum; inactive = score below 0.9.

Experiments:
[1] = read-out: Plasminogen activator inhibitor-1 (PAI1), SERPINE1 (gene 5054); experiment: BSK_CASM3C_PAI1: BioMAP Diversity Plus: CASM3C Assay for Plasminogen activator inhibitor-1 (PAI1) Biomarker Activity (AID 2284284); settings: primary human coronary artery smooth muscle cells;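 note: PAI-1 protein level measured by ELISA 24 h after dosing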
[2] = read-out: Monocyte Chemoattractant Protein-1 (MCP1), CCL2 (gene 6347); experiment: BSK_hDFCGF_MCP1: BioMAP Diversity Plus: hDFCGF Assay for Monocyte Chemoattractant Protein-1 (MCP1) Biomarker Activity (AID 2284285); settings: primary human foreskin fibroblasts
In short: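 MCP-1 ELISA readout was taken 24 hours after dosing primary human dermal fibroblasts in the hDFCGF system, with DMSO as baseline. Parallel sulforhodamine B staining of total protein tracked overt cytotoxicity.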

[3] = read-out: Vascular cell adhesion molecule 1 (VCAM1), VCAM1 (gene 7412); experiment: BSK_IMphg_VCAM1: BioMAP Diversity Plus: IMphg Assay for Vascular cell adhesion molecule 1 (VCAM1) Biomarker Activity (AID 2284286); settings: primary human endothelial cells with macrophages
In short: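 ELISA read-out of VCAM-1 on venular endothelial cell/macrophage co-cultures at 24 h post-treatment, with DMSO as baseline and positive-direction fitting. Parallel sulforhodamine B total-protein staining (560 nm) served as the overt cytotoxicity measure.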

[4] = read-out: Intercellular Adhesion Molecule 1 (ICAM1), ICAM1 (gene 3383); experiment: BSK_hDFCGF_ICAM1: BioMAP Diversity Plus: hDFCGF Assay for Intercellular Adhesion Molecule 1 (ICAM1) Biomarker Activity (AID 2284287); settings: primary human foreskin fibroblasts
In short: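 ICAM-1 ELISA readout 24 h after dosing, DMSO as baseline, in human dermal foreskin fibroblast cultures. Cytotoxicity checked in parallel wells by SRB staining (0.1% SRB, 10% TCA fixation, 560 nm).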

[5] = read-out: TIMP metallopeptidase inhibitor 2 (TIMP2), TIMP2 (gene 7077); experiment: BSK_hDFCGF_TIMP2: BioMAP Diversity Plus: hDFCGF Assay for TIMP metallopeptidase inhibitor 2 (TIMP2) Biomarker Activity (AID 2284289); settings: primary human foreskin fibroblasts
In short: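 Primary human foreskin fibroblasts in the hDFCGF system, dosed for 24 h; TIMP-2 level measured by ELISA, fitted in the positive direction against DMSO; cytotoxicity checked in parallel by sulforhodamine B total protein staining.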

[6] = read-out: Interleukin-1 alpha (IL1a), IL1A (gene 3552); experiment: BSK_IMphg_IL1a: BioMAP Diversity Plus: IMphg Assay for Interleukin-1 alpha (IL1a) Biomarker Activity (AID 2284290); settings: primary human endothelial cells with macrophages
In short: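 IL-1α is quantified by ELISA at 24 h in the endothelial/macrophage IMphg co-culture, with gain of signal fitted relative to DMSO. Parallel SRB total-protein staining flags overt toxicity.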

[7] = read-out: E-selectin (Homo sapiens) (UniProt P16581); experiment: BSK_IMphg_ESelectin: BioMAP Diversity Plus: IMphg Assay for Eselectin Biomarker Activity (AID 2284291); settings: primary human endothelial cells with macrophages
In short: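 Analysed against DMSO baseline in the positive fitting direction, this endpoint is an ELISA read of E-selectin. It comes from human venular endothelial cells co-cultured with macrophages, sampled 24 h post-dose.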

[8] = BSK_IMphg_SRB: Viability Assessment in the BioMAP Diversity Plus: IMphg Assay (AID 2284292); settings: primary human endothelial cells with macrophages;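 note: measured one day after compound addition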
In short: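 SRB viability endpoint: cultures of human endothelial cells plus macrophages fixed with 10% TCA, stained with 0.1% SRB, read at 560 nm 24 h post-dosing. Only gain-of-signal fitted, relative to DMSO.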

[9] = read-out: Macrophage colony-stimulating factor (MCSF), CSF1 (gene 1435); experiment: BSK_IMphg_MCSF: BioMAP Diversity Plus: IMphg Assay for Macrophage colony-stimulating factor (MCSF) Biomarker Activity (AID 2284293); settings: primary human endothelial cells with macrophages
In short: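 M-CSF was measured by ELISA in human venular endothelial cell/macrophage co-cultures dosed for 24 hours. Sulforhodamine B staining of parallel cultures assessed cytotoxicity; data fitted against DMSO baseline.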

[10] = read-out: Interleukin-10 (IL10), IL10 (gene 3586); experiment: BSK_IMphg_IL10: BioMAP Diversity Plus: IMphg Assay for Interleukin-10 (IL10) Biomarker Activity (AID 2284294); settings: primary human endothelial cells with macrophages
In short: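 IL-10 read by ELISA after 24 h chemical exposure of primary human venular endothelial cell/macrophage cocultures, with DMSO as baseline. Parallel SRB staining (560 nm) gauged overt cytotoxicity.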

[11] = BSK_IMphg_SRB.Mphg: Macrophage Viability Assessment in the BioMAP Diversity Plus: IMphg Assay (AID 2284295); settings: primary human endothelial cells with macrophages
In short: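 Cytotoxicity read-out: parallel cultures fixed with 10% TCA, stained with 0.1% sulforhodamine B, read at 560 nm. System combines venular endothelium and macrophages; sampled 24 h post-dosing, fitted positively relative to DMSO control.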

[12] = read-out: Thrombomodulin, THBD (gene 7056); experiment: BSK_LPS_Thrombomodulin: BioMAP Diversity Plus: LPS Assay for Thrombomodulin Biomarker Activity (AID 2284296); settings: primary human HUVEC with PBMC
In short: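 Thrombomodulin on the surface of LPS-activated endothelial/PBMC co-cultures was quantified by ELISA at 24 hours post-dosing, with DMSO as baseline. Parallel SRB total-protein staining flagged overt cytotoxicity.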

[13] = read-out: CD69, CD69 (gene 969); experiment: BSK_LPS_CD69: BioMAP Diversity Plus: LPS Assay for CD69 Biomarker Activity (AID 2284303); settings: primary human HUVEC with PBMC
In short: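 CD69 surface levels were read by ELISA after 24 h chemical treatment of an LPS-stimulated HUVEC plus PBMC co-culture; positive-direction fit against DMSO vehicle.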

[14] = IUF_NPC2c_oligodendrocyte_migration_120hr: Leibniz Research Institute for Environmental Medicine (IUF) 120-hour Neural Progenitor Cell Migration Assay for Oligodendrocyte Migration (NPC2c) (AID 2284297);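 note: O4-positive oligodendrocyte migration distance divided by radial glia migration distance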
In short: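 Primary hNPC spheres migrating on extracellular matrix, exposed five days to a 7-point dilution series with solvent control. Oligodendrocyte migration was scored by high-content imaging of O4 immunostaining and expressed relative to radial glia distance.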

[15] = IUF_NPC2a_radial_glia_migration_120hr: Leibniz Research Institute for Environmental Medicine (IUF) 120-hour Neural Progenitor Cell Migration Assay for Radial Glia Migration (NPC2a) (AID 2284298)
In short: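 In this multiplexed test, fetal hNPC spheres migrate radially on poly-D-lysine/laminin in N2 medium (37C, 5% CO2, pH 7.2-7.6) under continuous compound exposure over five days. Migration is scored at 120 h from automated Hoechst nuclear imaging.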

[16] = IUF_NPC2a_radial_glia_migration_72hr: Leibniz Research Institute for Environmental Medicine (IUF) 72-hour Neural Progenitor Cell Migration Assay for Radial Glia Migration (NPC2a) (AID 2284299)
In short: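 Radial glia migration (µm, sphere core edge to migration front, four directions averaged) from brightfield images at 72 h; hNPC spheres differentiating on PDL/laminin in N2 medium, compound exposure at 7 concentrations from plating.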

[17] = IUF_NPC2b_neuronal_migration_120hr: Leibniz Research Institute for Environmental Medicine (IUF) 120-hour Neural Progenitor Cell Migration Assay for Neuron Migration (NPC2b) (AID 2284300)
In short: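 Neurons identified by TUBB3 immunostaining and Hoechst nuclei; migration distance measured automatically on fixed wells at 120 h, normalized to glia migration. Exposure spanned five days of differentiation in N2 medium, seven test concentrations.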

[18] = IUF_NPC3_neuronal_differentiation_120hr: Leibniz Research Institute for Environmental Medicine (IUF) 120-hour Neuronal Differentiation Assay (NPC3) (AID 2284301)
In short: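 Value is percent TUBB3-positive neurons among Hoechst-stained nuclei in the migration area, scored by trained CNN after 120 h differentiation. Primary hNPC spheres on poly-D-lysine/laminin, N2 medium, continuous dosing from day 0, half-refeed day 3; DMSO reference.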

[19] = IUF_NPC4_neurite_length_120hr: Leibniz Research Institute for Environmental Medicine (IUF) 120-hour Neuronal Morphology Assay for Neurite Length (NPC4) (AID 2284302)
In short: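 Neurite length, the mean in um across TUBB3-stained neurons, is derived by skeletonization of high-content images after 120 h differentiation. Compound exposure, 7 concentrations plus solvent control, ran from plating of hNPC spheres on poly-D-lysine/laminin, with medium half-replaced on day 3.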

Measured: AC50

E-selectin (Homo sapiens), sequence (P16581 whole entry, looked up): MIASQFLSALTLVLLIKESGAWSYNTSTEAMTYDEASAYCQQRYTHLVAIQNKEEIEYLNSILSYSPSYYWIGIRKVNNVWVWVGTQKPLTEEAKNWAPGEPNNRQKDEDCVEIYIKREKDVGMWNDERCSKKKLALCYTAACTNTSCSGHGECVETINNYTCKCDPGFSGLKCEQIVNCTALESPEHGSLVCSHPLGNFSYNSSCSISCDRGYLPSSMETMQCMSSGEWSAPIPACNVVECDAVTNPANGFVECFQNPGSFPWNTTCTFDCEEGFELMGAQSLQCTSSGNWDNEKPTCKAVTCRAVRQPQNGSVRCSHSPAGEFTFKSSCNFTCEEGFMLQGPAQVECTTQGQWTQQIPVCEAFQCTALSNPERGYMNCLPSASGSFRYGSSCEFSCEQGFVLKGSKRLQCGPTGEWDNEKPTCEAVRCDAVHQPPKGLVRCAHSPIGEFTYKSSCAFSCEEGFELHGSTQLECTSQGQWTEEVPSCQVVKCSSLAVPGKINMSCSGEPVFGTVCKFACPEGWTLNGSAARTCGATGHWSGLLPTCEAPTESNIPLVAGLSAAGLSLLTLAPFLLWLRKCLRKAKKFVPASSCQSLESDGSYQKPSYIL

C=CC(F)(F)C(F)(F)C(F)(F)C(F)(F)C(F)(F)C(F)(F)C(F)(F)C(F)(F)C=C
not listed: [13] | [14] | [15] | [16] | [17] | [18] | [19]
inactive: all other assays above

C=C(C)C(=O)OCCC(F)(F)C(F)(F)C(F)(F)C(F)(F)C(F)(C(F)(F)F)C(F)(F)F
not listed: [14] | [15] | [16] | [17] | [18] | [19]
inactive: all other assays above

C=C(C)C(=O)OCC(F)(F)C(F)(F)C(F)(F)F
not listed: [13] | [14] | [15] | [16] | [17] | [18] | [19]
inactive: all other assays above

FC(F)(F)C(F)(F)C(F)(F)C(F)(F)CCI
not listed: [14] | [15] | [16] | [17] | [18] | [19]
inactive: all other assays above

FC(F)(F)C(F)(F)CNCC(F)(F)C(F)(F)F
active: [12] 0.227 µM
inactive: [1] | [2] | [3] | [4] | [5] | [6] | [7] | [8] | [9] | [10] | [11] | [12] | [13]

CCO[Si](CCC(F)(F)C(F)(F)C(F)(F)C(F)(F)C(F)(F)C(F)(F)F)(OCC)OCC
not listed: [13] | [14] | [15] | [16] | [17] | [18] | [19]
inactive: all other assays above

OCC(F)(F)C(F)(F)C(F)(F)C(F)F
not listed: [14] | [15] | [16] | [17] | [18] | [19]
inactive: all other assays above

CC(CCl)OP(=O)(OC(C)CCl)OC(C)CCl (stereo not given)
inactive: [14] | [15] | [16] | [17] | [18] | [19]

FC(F)(F)C(F)(F)C(F)(F)C(F)(F)C(F)(F)C(F)(F)CC1CO1 (stereo not given)
not listed: [13] | [14] | [15] | [16] | [17] | [18] | [19]
inactive: all other assays above

O=C(O)C(F)(OC(F)(F)C(F)(OC(F)(F)C(F)(OC(F)(F)C(F)(F)C(F)(F)F)C(F)(F)F)C(F)(F)F)C(F)(F)F (stereo not given)
not listed: [13] | [14] | [15] | [16] | [17] | [18] | [19]
inactive: all other assays above

C=CC(=O)OCC(F)(F)C(F)(F)C(F)(F)C(F)(F)C(F)(F)C(F)(F)C(F)(F)F
not listed: [13] | [14] | [15] | [16] | [17] | [18] | [19]
inactive: all other assays above

O=C(O)C(F)(F)C(F)(F)C(F)(F)C(F)(F)C(F)(F)C(F)(F)C(F)(F)C(F)(F)C(F)(F)C(F)(F)C(F)(F)C(F)(F)C(F)(F)F
not listed: [14] | [15] | [16] | [17] | [18] | [19]
inactive: all other assays above

O=S(=O)(OCCOC(F)(F)F)C(F)(F)F
not listed: [13] | [14] | [15] | [16] | [17] | [18] | [19]
inactive: all other assays above

CCCCC(CC)COP(=O)(O)OCC(CC)CCCC (stereo not given)
inactive: [1] | [4] | [5] | [12]
active: [2] 32.2 µM

Cc1ccc(S(=O)(=O)OCC(F)(F)C(F)(F)C(F)(F)C(F)(F)C(F)(F)C(F)F)cc1
active: [2] 6.75 µM and 3.49 µM
not listed: [13] | [14] | [15] | [16] | [17] | [18] | [19]
inactive: all other assays above

O=C(O)C(F)(F)C(F)(F)C(F)F
not listed: [13] | [14] | [15] | [16] | [17] | [18] | [19]
inactive: all other assays above
